Experiment [1] is described as follows: qHTS assay to identify aromatase inhibitors - cell viability counter screen (AID 743084).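 Note: cells stimulated with testosterone during compound exposure; nearly all actives have a fitted effect of over 55% in size.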 Note: potency is the fitted concentration of half-maximal effect.
The target in experiment [2] is Aryl hydrocarbon receptor (Homo sapiens) (UniProt P35869). The experiment can be described thus: qHTS assay to identify small molecule that activate the aryl hydrocarbon receptor (AhR) signaling pathway (AID 743085).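 Note: HG2L7.5c1 human HepG2 liver cells with stably integrated DRE-driven firefly reporter; series mostly up to about 70 µM; nearly all actives have a fitted effect of over 15% in size.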 The procedure, abridged:
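Luminescence (ONE-Glo) from a dioxin-responsive-element luciferase reporter in HG2L7.5c1 HepG2 cells after 24 hr compound exposure at 37C; viability measured by CellTiter-Fluor fluorescence beforehand.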

Experiment [3] in a line: qHTS assay to identify small molecule antagonists of the peroxisome proliferator-activated receptor gamma (PPARg) signaling pathway - cell viability counter screen (AID 743194). Note: nearly all actives have a fitted effect of over 55% in size. Note: potency is the fitted concentration of half-maximal effect. Conditions: Potency: co-treated with 50 nM rosiglitazone unless noted. The procedure, abridged: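 PPARg-UAS-bla HEK293H cells were plated, rested 5 h at 37 C, then treated with compounds plus rosiglitazone (50 nM final) for 17 h at 37 C; viability was then read by CellTiter-Glo luminescence after 30 min at room temperature.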

Experiment [4] in a line: qHTS assay for small molecule agonists of the antioxidant response element (ARE) signaling pathway - cell viability counter screen (AID 743203; calls by dose curve; note: nearly all actives have a fitted effect of over 55% in size; note: potency is the fitted concentration of half-maximal effect). An outline of the steps:
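Measured in the same wells as the beta-lactamase ARE reporter, this read-out is CellTiter-Glo luminescence from HepG2 ARE-bla cells given compounds for 16 hrs.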

A short description of experiment [5]: qHTS assay for small molecule activators of the heat shock response signaling pathway - cell viability counter screen (AID 743209). Note: nearly all actives have a fitted effect of over 50% in size. Note: potency is the fitted concentration of half-maximal effect. An outline of the steps: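 Same-well multiplex: after 2.5 h room-temperature incubation with LiveBLAzer B/G substrate and fluorescence reading, CellTiter-Glo reagent was added to HSE-bla HeLa cells that had received compound for 5 h at 37 C; luminescence read after 30 min.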

Experiment [6] is described as follows: qHTS assay to identify small molecule agonists of the peroxisome proliferator-activated receptor delta (PPARd) signaling pathway - cell viability counter screen (AID 743211). Note: nearly all actives have a fitted effect of over 55% in size. Note: potency is the fitted concentration of half-maximal effect. The procedure, abridged: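 Viability was measured as CellTiter-Glo luminescence (30 min, room temperature) in the same wells as the beta-lactamase readout. GeneBLAzer PPARd UAS-bla HEK293H cells received compound after 5 h plating and were incubated 17 h at 37 C.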

The target in experiment [7] is Peroxisome proliferator-activated receptor delta (Homo sapiens) (UniProt Q03181). Nature of the experiment: qHTS assay to identify small molecule agonists of the peroxisome proliferator-activated receptor delta (PPARd) signaling pathway (AID 743212; calls by dose curve). An outline of the steps: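 Beta-lactamase reporter read by fluorescence (LiveBLAzer B/G FRET, 2 h, room temperature). Test agents, in DMSO, incubated at 37 C with PPARd-bla HEK293H cells.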

Experiment [8] can be described thus: qHTS assay to identify small molecule antagonists of the peroxisome proliferator-activated receptor delta (PPARd) signaling pathway - cell viability counter screen (AID 743213). Note: nearly all actives have a fitted effect of over 50% in size. Note: potency is the fitted concentration of half-maximal effect. An outline of the steps: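 HEK293H cells with the PPARd UAS-bla reporter, co-treated 17 h at 37 C with compounds and L165041 (300 nM final), were lysed with CellTiter-Glo. Luminescence indicated viable cell content.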

The target in experiment [9] is Bile acid receptor (Homo sapiens) (UniProt Q96RI1). The experiment can be described thus: qHTS assay to identify small molecule agonists of the farnesoid-X-receptor (FXR) signaling pathway (AID 743220; active = well fitted activation curve with a large enough effect in the signal ratio in the repeat runs, not every such curve was filed as active; the % refers to the signal ratio). An outline of the steps:
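FXR-UAS-bla HEK 293T cells carrying a UAS-driven beta-lactamase reporter were plated for 5 h at 37C/5% CO2, then exposed to DMSO-dissolved Tox21 10K compounds for 16 h at 37C. A LiveBLAzer B/G FRET substrate was loaded for 2 h at room temperature before fluorescence reading.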

Experiment [10] is described as follows: qHTS assay to identify small molecule antagonists of the farnesoid-X-receptor (FXR) signaling pathway - cell viability counter screen (AID 743221; active = well fitted cell-killing curve with a large enough effect in the repeat runs, not every such curve was filed as active; note: nearly all actives have a fitted effect of over 50% in size; note: potency is the fitted concentration of half-maximal effect). The procedure, abridged: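 Cytotoxicity counter screen run in the FXR-bla reporter wells: HEK 293T cells exposed to compound with 50 uM (final) chenodeoxycholic acid for 16 h, 37 C, then viability measured by CellTiter-Glo luminescence after 30 min, room temperature.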

In experiment [11] the target is Vitamin D3 receptor (Homo sapiens) (UniProt P11473). The experiment can be described thus: qHTS assay to identify small molecule antagonists of the vitamin D receptor (VDR) signaling pathway (AID 743223; active = well fitted inhibition curve with a large enough effect in the signal ratio in the repeat runs, not every such curve was filed as active; the % refers to the signal ratio; note: potency is the fitted concentration of half-maximal effect). An outline of the steps:
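Antagonist mode: compound added to VDR-bla cells alongside agonist 1alpha,25-dihydroxyvitamin D3 (3 nM final), incubation 16 h at 37C. Read-out is LiveBLAzer FRET fluorescence, 2 h at room temperature.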

A short description of experiment [12]: qHTS assay to identify small molecule agonists of the farnesoid-X-receptor (FXR) signaling pathway - cell viability counter screen (AID 743218). Note: nearly all actives have a fitted effect of over 45% in size. Note: potency is the fitted concentration of half-maximal effect. An outline of the steps:
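Readout: CellTiter-Glo luminescence, 30 min RT, multiplexed after the FXR-bla FRET reading. HEK 293T FXR-UAS-bla cells received compound 5 h post-plating and were incubated 16 h at 37 C.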

Experiment [13] in a line: qHTS assay to identify small molecule that activate the aryl hydrocarbon receptor (AhR) signaling pathway - cell viability counter screen (AID 743086).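 Note: HepG2 liver cells carrying the AhR DRE luciferase reporter; series mostly up to about 70 µM; nearly all actives have a fitted effect of over 45% in size.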 The procedure, abridged: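 HepG2-AhR-luc (HG2L7.5c1) cells, 4000/well, were preincubated 5 h at 37C, exposed to compound in qHTS format for 24 hr at 37C, then given CellTiter-Fluor for 30 min; viability was read as fluorescence in the reporter wells.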

The target of experiment [14] is Peroxisome proliferator-activated receptor gamma (Homo sapiens) (UniProt P37231). Nature of the experiment: qHTS assay to identify small molecule agonists of the peroxisome proliferator-activated receptor gamma (PPARg) signaling pathway (AID 743094; active = well fitted activation curve with a large enough effect in the signal ratio in the repeat runs, not every such curve was filed as active; the % refers to the signal ratio). The procedure, abridged:
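Cell-based bla reporter, HEK293H background, PPARg-driven UAS. Pre-incubation 5 h, 37C, 5% CO2. Compound 17 h, 37C. Substrate 1 h RT; fluorescence.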

In experiment [15] the target is Peroxisome proliferator-activated receptor delta (Homo sapiens) (UniProt Q03181). The experiment can be described thus: qHTS assay to identify small molecule antagonists of the peroxisome proliferator-activated receptor delta (PPARd) signaling pathway (AID 743215; active = well fitted inhibition curve with a large enough effect in the signal ratio in the repeat runs, not every such curve was filed as active; the % refers to the signal ratio;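 note: cells stimulated with agonist L165041 at 300 nM final during compound exposure; series mostly up to about 62 µM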). The procedure, abridged: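 Fluorescence from cleaved LiveBLAzer B/G FRET substrate (2 h, room temperature) reports PPARd-driven beta-lactamase in HEK293H UAS-bla cells. Cells had been treated 17 h at 37 C with compound plus 300 nM final L165041.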

For experiment [16], the target named is Peroxisome proliferator-activated receptor gamma (Homo sapiens) (UniProt P37231). Nature of the experiment: qHTS assay to identify small molecule antagonists of the peroxisome proliferator-activated receptor gamma (PPARg) signaling pathway (AID 743191; calls by dose curve; note: nearly all actives have a fitted effect of over 30% in size; note: potency is the fitted concentration of half-maximal effect). An outline of the steps:
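GeneBLAzer PPARg UAS-bla HEK293H cells carrying a UAS-driven beta-lactamase reporter were plated at 3000 cells/well, preincubated 5 h at 37C, then given compound for 17 h at 37C; LiveBLAzer B/G FRET substrate was read after 1 h at room temperature.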

Experiment [17] addresses Vitamin D3 receptor (Homo sapiens) (UniProt P11473). Nature of the experiment: qHTS assay to identify small molecule agonists of the vitamin D receptor (VDR) signaling pathway (AID 743222; calls by dose curve). An outline of the steps: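 Following 4 h attachment at 37C, VDR-bla cells (2,000 per well) received DMSO-dissolved compounds or controls. After 16 h incubation, LiveBLAzer B/G FRET substrate was added and fluorescence read 2 h later at room temperature.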

Experiment [18] in a line: qHTS assay for small molecule agonists of the antioxidant response element (ARE) signaling pathway (AID 743202; active = well fitted activation curve with a large enough effect in the signal ratio in the repeat runs, not every such curve was filed as active; the % refers to the signal ratio). The procedure, abridged:
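Following a 16 h, 37 C exposure of reporter HepG2 cells (ARE-driven beta-lactamase, 2,000 cells/well) to compounds, FRET substrate was applied for 2 h at room temperature and fluorescence intensity recorded.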

A short description of experiment [19]: qHTS assay for small molecule activators of the heat shock response signaling pathway (AID 743210; active = well fitted activation curve with a large enough effect in the signal ratio in the repeat runs, with a control signal flat, not every such curve was filed as active; the % refers to the signal ratio; note: series mostly up to about 63 µM). The procedure, abridged: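 Heat shock element–beta-lactamase HeLa reporter cells; qHTS with compounds for 5 h at 37 C; detection by FRET substrate fluorescence after 2.5 h at RT.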
Experiment [20] concerns the target Bile acid receptor (Homo sapiens) (UniProt Q96RI1). The experiment can be described thus: qHTS assay to identify small molecule antagonists of the farnesoid-X-receptor (FXR) signaling pathway (AID 743217; active = well fitted inhibition curve with a large enough effect in the signal ratio in the repeat runs, not every such curve was filed as active; the % refers to the signal ratio). The procedure, abridged: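 FRET fluorescence after 2 h room-temperature LiveBLAzer loading gives the readout. Prior step: FXR-bla HEK 293T cells, seeded and incubated 5 h, received test compounds plus 50 uM final CDCA for 16 h at 37 °C.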

The source of these data is PubChem BioAssay (Tox21).

Each structure is given as a SMILES string. Several values for one entry are separate records, joined by “and”; a condition that tells them apart may be missing. Identical values can stand only once. Inconclusive results are not listed. Values without a mark were called inactive. Activity calls are given as the source filed them. Unless noted, calls come from the whole dose curve; as a rule, active = well fitted curve in the direction sought with a large enough effect in the repeat runs; inconclusive = weak or mixed curves; inactive = no such curve, though single readings can be large; an effect the other way counts as inactive or inconclusive.
% is set by controls: 0 for no effect and ±100 for the full control effect.

Peroxisome proliferator-activated receptor gamma (Homo sapiens), sequence (P37231 whole entry, looked up): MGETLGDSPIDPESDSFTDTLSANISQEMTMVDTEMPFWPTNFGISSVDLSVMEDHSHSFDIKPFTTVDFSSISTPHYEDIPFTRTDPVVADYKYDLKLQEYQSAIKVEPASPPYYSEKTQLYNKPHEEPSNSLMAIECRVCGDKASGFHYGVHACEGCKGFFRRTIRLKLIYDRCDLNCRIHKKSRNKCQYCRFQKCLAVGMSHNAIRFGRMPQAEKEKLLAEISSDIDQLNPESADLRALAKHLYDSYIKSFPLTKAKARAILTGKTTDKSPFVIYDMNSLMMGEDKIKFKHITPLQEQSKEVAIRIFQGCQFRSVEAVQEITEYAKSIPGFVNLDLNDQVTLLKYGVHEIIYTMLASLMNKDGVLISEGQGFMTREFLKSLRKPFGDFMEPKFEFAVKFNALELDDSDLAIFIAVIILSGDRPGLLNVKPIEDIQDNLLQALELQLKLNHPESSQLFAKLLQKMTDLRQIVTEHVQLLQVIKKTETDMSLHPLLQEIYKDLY
Bile acid receptor (Homo sapiens), sequence (Q96RI1 whole entry, looked up): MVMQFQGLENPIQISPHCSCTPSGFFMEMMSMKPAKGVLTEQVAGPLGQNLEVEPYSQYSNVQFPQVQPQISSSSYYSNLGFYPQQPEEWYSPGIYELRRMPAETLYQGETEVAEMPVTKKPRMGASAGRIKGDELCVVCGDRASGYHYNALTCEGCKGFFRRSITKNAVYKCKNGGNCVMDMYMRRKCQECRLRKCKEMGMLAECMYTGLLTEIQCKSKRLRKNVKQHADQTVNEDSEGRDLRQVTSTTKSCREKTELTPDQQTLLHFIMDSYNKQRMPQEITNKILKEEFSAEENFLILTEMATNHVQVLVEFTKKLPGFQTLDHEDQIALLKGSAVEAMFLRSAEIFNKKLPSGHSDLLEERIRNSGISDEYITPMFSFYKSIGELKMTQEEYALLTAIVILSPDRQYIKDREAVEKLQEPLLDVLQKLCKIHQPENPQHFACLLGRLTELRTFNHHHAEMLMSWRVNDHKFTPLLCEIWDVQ
Peroxisome proliferator-activated receptor delta (Homo sapiens), sequence (Q03181 whole entry, looked up): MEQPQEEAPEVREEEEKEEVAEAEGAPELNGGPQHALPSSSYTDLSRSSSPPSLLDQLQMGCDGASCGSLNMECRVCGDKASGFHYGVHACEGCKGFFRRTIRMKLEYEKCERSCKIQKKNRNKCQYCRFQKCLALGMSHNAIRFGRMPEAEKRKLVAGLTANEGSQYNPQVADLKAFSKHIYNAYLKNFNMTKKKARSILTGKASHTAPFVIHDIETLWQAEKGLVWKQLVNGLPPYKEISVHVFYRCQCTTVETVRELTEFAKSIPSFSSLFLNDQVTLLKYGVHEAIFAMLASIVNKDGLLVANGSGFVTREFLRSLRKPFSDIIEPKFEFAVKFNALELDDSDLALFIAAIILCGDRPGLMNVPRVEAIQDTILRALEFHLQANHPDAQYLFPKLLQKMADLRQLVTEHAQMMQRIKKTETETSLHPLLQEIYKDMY
Aryl hydrocarbon receptor (Homo sapiens), sequence (P35869 whole entry, looked up): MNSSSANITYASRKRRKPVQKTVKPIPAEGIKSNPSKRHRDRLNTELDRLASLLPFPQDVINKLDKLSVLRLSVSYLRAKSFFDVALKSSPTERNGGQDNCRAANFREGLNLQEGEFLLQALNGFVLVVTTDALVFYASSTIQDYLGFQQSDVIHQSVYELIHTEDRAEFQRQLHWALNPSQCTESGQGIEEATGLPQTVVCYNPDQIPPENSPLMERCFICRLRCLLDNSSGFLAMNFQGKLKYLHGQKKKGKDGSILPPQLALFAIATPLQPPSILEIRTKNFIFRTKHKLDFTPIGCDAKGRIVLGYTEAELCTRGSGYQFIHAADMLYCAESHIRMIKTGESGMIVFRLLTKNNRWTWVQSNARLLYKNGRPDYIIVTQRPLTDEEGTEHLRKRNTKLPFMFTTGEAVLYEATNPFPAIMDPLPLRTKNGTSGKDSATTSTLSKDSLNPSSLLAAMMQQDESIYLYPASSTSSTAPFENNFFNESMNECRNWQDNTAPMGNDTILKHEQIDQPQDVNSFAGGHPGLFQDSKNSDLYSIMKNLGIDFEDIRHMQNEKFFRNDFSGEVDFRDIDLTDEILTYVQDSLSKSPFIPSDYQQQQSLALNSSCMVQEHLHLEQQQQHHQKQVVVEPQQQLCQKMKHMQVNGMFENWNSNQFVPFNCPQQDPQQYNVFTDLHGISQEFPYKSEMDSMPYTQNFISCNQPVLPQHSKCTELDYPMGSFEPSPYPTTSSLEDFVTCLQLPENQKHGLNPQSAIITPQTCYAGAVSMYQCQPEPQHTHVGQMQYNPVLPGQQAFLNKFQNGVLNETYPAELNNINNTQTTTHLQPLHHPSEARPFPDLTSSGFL
Vitamin D3 receptor (Homo sapiens), sequence (P11473 whole entry, looked up): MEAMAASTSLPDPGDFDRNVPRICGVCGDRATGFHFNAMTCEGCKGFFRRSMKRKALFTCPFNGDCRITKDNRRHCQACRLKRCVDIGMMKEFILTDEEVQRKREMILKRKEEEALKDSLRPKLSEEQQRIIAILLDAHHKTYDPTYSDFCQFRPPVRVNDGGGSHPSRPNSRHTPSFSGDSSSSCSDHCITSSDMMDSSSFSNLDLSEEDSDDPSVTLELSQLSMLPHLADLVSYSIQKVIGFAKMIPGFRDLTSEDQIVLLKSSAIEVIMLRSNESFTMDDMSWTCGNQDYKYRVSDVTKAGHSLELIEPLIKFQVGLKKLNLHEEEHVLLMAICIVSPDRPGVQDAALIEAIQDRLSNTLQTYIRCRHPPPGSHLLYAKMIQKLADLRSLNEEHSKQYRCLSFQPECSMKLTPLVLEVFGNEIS

On to `O=C1C2(Cl)C3(Cl)C4(Cl)C(Cl)(Cl)C5(Cl)C3(Cl)C1(Cl)C5(Cl)C24Cl` (centres undefined), for which the Potency in [1] was 26.9 µM (active) and 52.2 µM (active); in experiment [3], 38.3 µM (active); in experiment [4], 67.5 µM (active) and 58.5 µM (active); in [5] it was 48.2 µM (active); in experiment [6], 48.2 µM (active) and 46.9 µM (active); in experiment [8], 54 µM (active). For the same molecule, the Potency in experiment [10] and in [11] was 54 µM (active) in each case. For the same molecule, the Potency entry in experiment [2], in experiment [7] and in experiment [9] was “inactive” each time.
With `CC(=O)[O-].CC(=O)[O-].[Co+2]`, the Potency result in experiment [1], in experiment [2], in experiment [3], in experiment [4], in experiment [5] and in experiment [6] was “inactive” each time. Moreover, the Potency entry in [8], in experiment [12] and in experiment [10] was “inactive” throughout.
For the molecule `O=C(Nc1ccc(F)cc1F)c1cccnc1Oc1cccc(C(F)(F)F)c1`, the Potency entry in [1], in experiment [13], in experiment [14], in experiment [3], in [4] and in experiment [6] was “inactive” in each case. The Potency result in experiment [7], in experiment [8], in experiment [15], in experiment [12], in [9] and in experiment [10] was “inactive” throughout. Also, the Potency result in experiment [11] is “inactive”.
Consider `COP(=O)(OC)Oc1ccc([N+](=O)[O-])cc1`, for which the Potency entry in experiment [1], in [2], in experiment [4], in experiment [6], in experiment [8] and in experiment [12] was “inactive” throughout. Besides, the Potency entry in experiment [17] is “inactive”. The Potency in [16] was 17.4 µM (active).
With `CCCCC/C=C\C/C=C\C/C=C\C/C=C\CCCC(=O)NCC(=O)O`, the activity change, negative = cytotoxicity in experiment [1] is -2.83% [at 8.47 µM]. Besides, the viability change, negative = cytotoxic in experiment [13] is 8.28% [at 8.47 µM]. In experiment [14], the activation is -0.604% [at 7.08 µM]. Besides, the Potency entry in experiment [3], in experiment [4] and in experiment [17] was “inactive” each time. Further, the Potency in [12] was 29.8 µM (active).
In the case of `COC(=O)C(C)N(C(=O)c1ccco1)c1c(C)cccc1C` (centres undefined), the Potency entry in experiment [1], in [13], in [14], in [16], in [3] and in [18] was “inactive” throughout. In addition, the Potency result in experiment [4], in experiment [5], in [19], in experiment [6], in experiment [7] and in experiment [8] was “inactive” throughout. Besides, the Potency result in experiment [15], in [12], in [10] and in [11] was “inactive” each time.
For `CNC(=O)/C=C(\C)OP(=O)(OC)OC`, the Potency entry in experiment [1], in experiment [13], in experiment [14], in [16], in experiment [18] and in [4] was “inactive” throughout. For the same molecule, the Potency result in [5], in experiment [19], in [6], in experiment [7], in [8] and in experiment [15] was “inactive” in each case. The Potency result in [20], in experiment [9], in experiment [10], in experiment [17] and in experiment [11] was “inactive” each time.
Take `CC(Cc1ccc(O)cc1)NCC(O)c1cc(O)cc(O)c1` (centres undefined): the Potency entry in [1], in experiment [13], in experiment [14], in experiment [16], in experiment [3] and in [18] was “inactive” in each case. Moreover, the Potency result in [4], in [5], in [19], in experiment [6], in [7] and in [15] was “inactive” in each case. Moreover, the Potency entry in experiment [20], in experiment [10] and in experiment [17] was “inactive” each time.
With `Clc1ccc(C(Cl)(Cl)Cl)cc1Cl`, the Potency entry in experiment [1], in experiment [13], in experiment [14], in [16], in experiment [3] and in [4] was “inactive” in each case. In addition, the Potency result in [19], in experiment [6], in experiment [8], in experiment [15], in experiment [10] and in experiment [17] was “inactive” throughout. In addition, in experiment [11], the Potency entry was “inactive”.
